# Measured values taken from the supplement of paper PMC10849652.
# Targets with a hit are over-represented here; the source holds about 7,900 in all. About 0.6% of all pairs of compound and target were hits. Unmarked numbers belong to inactive results.
# Columns and labels:
# Experiment in all cases: log2 fold change, soluble protein after heating vs DMSO (PISA); higher = thermal stabilisation; K562 cells, 10 uM, 30 min; active = over 0.2 and 3.5 SD of the protein, either way, in both replicates (recomputed)
# saracatinib = compound: CN1CCN(CCOc2cc(OC3CCOCC3)c3c(Nc4c(Cl)ccc5c4OCO5)ncnc3c2)CC1 [saracatinib]
# Method in brief: (§1)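 Values are thermal stability changes relative to control samples and are taken from duplicates. They are stated as log2 fold changes. Before quantification by TMTpro 16plex LC-MS/MS with equalised channel sums, K562 cells at 2×10^6 cells/mL were treated with 10 μM compound for 30 min, heated in aliquots for 3 min across 48°C-58°C, pooled, extracted in PBS with 0.5% NP-40 at 4°C, and centrifuged at 21,000xg for 90 min to give the soluble supernatant.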
# sotrastaurin = compound: CN1CCN(c2nc(C3=C(c4c[nH]c5ccccc45)C(=O)NC3=O)c3ccccc3n2)CC1 [sotrastaurin]
# Method in brief: as §1
# alvocidib = compound: CN1CC[C@H](c2c(O)cc(O)c3c(=O)cc(-c4ccccc4Cl)oc23)[C@H](O)C1 [alvocidib]
# Method in brief: as §1
# Tubastatin A = compound: CN1CCc2c(c3ccccc3n2Cc2ccc(C(=O)NO)cc2)C1 [Tubastatin A]
# Method in brief: as §1
# [1] = compound: CNC(=O)C1=CC=CC=C1NC2=NC(=NC=C2Cl)NC3=C(C=C(C=C3)N4CCOCC4)OC
# Method in brief: as §1
# defactinib = compound: CNC(=O)c1ccc(Nc2ncc(C(F)(F)F)c(NCc3nccnc3N(C)S(C)(=O)=O)n2)cc1 [defactinib]
# Method in brief: as §1
# rucaparib = compound: CNCc1ccc(-c2[nH]c3cc(F)cc4c3c2CCNC4=O)cc1 [rucaparib]
# Method in brief: as §1
# [2] = compound: CNc1nc(-c2ccc3c(N)n[nH]c3c2)cc(N2C[C@@H](C(=O)NC3CCCCC3)CC[C@H]2C)n1
# Method in brief: as §1
# encorafenib = compound: COC(=O)N[C@@H](C)CNc1nccc(-c2cn(C(C)C)nc2-c2cc(Cl)cc(NS(C)(=O)=O)c2F)n1 [encorafenib]
# Method in brief: as §1
# [3] = compound: COC(=O)[C@H](CCSC)NC(=O)C1=C(C=C(C=C1)NC[C@H](CS)N)C2=CC=CC=C2
# Method in brief: as §1
# UniProt Q6NT16, sequence (Q6NT16 whole entry, looked up): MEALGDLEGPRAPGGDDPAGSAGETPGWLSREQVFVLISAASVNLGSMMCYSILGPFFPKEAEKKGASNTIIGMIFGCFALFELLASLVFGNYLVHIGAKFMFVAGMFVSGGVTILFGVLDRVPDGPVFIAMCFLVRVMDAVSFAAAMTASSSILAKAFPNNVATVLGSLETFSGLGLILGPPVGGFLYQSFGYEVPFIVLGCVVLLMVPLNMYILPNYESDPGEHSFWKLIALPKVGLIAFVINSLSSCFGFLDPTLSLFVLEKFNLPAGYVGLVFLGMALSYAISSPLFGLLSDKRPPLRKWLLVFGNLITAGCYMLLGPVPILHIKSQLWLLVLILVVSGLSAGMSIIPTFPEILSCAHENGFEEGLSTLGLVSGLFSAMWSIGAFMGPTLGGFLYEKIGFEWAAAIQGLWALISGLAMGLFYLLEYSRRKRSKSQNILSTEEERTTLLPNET
# UniProt Q01974, sequence (Q01974 whole entry, looked up): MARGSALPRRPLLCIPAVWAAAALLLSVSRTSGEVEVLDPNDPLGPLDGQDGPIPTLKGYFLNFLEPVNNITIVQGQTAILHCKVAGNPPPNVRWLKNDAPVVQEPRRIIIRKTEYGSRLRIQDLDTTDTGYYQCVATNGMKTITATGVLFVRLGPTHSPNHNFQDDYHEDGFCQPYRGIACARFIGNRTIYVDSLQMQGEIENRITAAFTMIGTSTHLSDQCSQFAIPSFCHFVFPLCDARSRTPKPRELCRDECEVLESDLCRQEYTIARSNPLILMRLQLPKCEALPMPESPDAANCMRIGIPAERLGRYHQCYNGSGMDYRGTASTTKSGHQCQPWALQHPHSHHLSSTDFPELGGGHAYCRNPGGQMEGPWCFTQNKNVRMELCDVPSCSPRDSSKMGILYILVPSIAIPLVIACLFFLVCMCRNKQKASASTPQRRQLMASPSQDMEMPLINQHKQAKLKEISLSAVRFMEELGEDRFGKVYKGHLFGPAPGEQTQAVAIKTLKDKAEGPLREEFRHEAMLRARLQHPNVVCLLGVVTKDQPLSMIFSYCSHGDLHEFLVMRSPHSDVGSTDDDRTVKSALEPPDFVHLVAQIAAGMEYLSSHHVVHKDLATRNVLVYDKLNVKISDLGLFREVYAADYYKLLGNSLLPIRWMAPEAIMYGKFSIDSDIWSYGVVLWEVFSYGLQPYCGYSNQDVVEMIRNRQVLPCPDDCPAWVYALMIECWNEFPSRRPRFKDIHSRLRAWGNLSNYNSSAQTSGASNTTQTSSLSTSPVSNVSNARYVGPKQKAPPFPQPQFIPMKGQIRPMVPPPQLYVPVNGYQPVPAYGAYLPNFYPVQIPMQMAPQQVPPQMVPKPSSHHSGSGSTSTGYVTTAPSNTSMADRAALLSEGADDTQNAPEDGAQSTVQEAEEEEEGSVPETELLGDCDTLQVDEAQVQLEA
# UniProt Q96DX4, sequence (Q96DX4 whole entry, looked up): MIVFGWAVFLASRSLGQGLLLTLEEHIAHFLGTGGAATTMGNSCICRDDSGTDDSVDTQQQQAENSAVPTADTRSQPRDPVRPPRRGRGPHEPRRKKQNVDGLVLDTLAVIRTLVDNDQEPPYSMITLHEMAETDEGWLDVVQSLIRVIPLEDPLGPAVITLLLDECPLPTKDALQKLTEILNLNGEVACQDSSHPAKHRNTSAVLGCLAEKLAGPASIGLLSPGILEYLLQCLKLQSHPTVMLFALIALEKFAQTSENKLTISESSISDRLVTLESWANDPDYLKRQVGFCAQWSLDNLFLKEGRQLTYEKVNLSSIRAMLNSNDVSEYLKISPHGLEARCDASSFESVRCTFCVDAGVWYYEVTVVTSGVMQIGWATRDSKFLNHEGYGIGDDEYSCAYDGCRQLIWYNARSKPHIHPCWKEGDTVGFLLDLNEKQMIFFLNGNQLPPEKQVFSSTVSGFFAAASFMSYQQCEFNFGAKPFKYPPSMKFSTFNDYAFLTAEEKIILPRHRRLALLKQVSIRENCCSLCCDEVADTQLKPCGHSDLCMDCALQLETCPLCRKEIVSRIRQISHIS
# UniProt P62070, sequence (P62070 whole entry, looked up): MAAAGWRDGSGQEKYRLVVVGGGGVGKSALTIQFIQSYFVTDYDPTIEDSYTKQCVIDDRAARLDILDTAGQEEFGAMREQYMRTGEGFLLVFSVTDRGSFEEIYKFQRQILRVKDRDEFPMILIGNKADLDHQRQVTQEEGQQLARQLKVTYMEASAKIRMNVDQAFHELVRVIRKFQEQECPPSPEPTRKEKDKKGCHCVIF
# UniProt Q9BXP2, sequence (Q9BXP2 whole entry, looked up): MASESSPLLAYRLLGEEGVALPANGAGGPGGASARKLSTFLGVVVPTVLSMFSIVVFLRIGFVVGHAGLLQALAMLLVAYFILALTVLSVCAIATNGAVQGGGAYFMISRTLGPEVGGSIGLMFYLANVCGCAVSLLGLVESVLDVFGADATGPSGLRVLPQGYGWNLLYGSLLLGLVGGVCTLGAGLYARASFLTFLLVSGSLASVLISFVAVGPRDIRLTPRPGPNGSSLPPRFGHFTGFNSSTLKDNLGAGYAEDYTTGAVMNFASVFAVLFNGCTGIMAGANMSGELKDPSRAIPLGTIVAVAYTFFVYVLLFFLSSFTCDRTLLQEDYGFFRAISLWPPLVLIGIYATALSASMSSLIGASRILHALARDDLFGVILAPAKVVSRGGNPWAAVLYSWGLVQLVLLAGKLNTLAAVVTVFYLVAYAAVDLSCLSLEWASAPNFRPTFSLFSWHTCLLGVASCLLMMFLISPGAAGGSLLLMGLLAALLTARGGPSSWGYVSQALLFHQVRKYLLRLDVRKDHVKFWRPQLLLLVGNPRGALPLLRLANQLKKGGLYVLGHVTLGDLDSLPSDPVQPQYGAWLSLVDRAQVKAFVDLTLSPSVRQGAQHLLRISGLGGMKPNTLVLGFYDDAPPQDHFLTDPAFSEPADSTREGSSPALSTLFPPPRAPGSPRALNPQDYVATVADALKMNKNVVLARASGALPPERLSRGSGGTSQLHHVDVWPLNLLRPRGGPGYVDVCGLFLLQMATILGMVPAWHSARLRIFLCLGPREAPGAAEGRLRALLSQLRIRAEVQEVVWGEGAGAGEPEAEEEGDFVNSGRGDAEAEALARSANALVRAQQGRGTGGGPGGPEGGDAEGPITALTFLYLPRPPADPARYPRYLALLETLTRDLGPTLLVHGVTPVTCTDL
# UniProt P58004, sequence (P58004 whole entry, looked up): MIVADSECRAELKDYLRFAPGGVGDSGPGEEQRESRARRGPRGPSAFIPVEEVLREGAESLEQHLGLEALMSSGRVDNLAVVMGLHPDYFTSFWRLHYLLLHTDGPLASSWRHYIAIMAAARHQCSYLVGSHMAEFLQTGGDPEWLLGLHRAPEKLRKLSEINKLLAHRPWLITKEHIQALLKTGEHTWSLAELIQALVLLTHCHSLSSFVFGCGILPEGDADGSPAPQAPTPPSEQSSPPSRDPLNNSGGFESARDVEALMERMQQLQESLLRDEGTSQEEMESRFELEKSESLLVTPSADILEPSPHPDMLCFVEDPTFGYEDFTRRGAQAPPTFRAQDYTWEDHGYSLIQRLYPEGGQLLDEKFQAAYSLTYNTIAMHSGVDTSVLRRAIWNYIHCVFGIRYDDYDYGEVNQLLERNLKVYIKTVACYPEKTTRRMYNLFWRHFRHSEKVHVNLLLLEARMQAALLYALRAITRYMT
# UniProt P04049, sequence (P04049 whole entry, looked up): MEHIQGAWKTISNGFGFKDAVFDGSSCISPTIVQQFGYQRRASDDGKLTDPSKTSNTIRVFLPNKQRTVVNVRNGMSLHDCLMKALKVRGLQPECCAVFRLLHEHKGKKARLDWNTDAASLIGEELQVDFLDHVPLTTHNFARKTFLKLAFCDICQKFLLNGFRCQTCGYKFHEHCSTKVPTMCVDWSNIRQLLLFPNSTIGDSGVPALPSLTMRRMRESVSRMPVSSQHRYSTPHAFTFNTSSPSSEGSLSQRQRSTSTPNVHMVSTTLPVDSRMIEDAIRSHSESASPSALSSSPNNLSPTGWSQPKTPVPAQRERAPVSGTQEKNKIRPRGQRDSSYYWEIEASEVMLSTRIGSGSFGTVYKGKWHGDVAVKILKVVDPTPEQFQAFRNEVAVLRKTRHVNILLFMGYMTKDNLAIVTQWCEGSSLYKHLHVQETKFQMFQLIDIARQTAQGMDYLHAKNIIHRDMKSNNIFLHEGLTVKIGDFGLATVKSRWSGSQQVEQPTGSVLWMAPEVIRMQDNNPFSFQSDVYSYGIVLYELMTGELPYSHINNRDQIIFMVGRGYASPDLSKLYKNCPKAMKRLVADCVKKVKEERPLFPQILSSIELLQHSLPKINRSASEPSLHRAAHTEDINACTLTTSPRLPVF
# UniProt O43819, sequence (O43819 whole entry, looked up): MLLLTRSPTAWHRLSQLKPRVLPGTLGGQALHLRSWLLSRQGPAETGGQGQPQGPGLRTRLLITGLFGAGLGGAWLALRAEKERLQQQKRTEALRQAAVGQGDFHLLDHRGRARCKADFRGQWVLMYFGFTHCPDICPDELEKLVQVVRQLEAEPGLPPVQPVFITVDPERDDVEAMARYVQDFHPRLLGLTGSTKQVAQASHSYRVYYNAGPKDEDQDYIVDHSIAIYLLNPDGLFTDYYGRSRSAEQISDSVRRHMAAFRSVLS
# UniProt Q9BWF3, sequence (Q9BWF3 whole entry, looked up): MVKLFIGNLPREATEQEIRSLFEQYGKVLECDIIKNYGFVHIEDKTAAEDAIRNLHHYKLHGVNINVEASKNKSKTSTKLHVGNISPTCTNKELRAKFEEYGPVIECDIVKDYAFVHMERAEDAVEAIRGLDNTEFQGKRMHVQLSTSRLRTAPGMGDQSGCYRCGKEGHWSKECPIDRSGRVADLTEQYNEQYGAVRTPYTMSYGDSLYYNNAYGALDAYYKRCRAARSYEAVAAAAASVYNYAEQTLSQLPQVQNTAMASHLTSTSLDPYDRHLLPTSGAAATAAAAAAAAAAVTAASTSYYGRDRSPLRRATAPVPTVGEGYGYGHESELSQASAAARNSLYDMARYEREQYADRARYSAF
# UniProt Q8N0T1, sequence (Q8N0T1 whole entry, looked up): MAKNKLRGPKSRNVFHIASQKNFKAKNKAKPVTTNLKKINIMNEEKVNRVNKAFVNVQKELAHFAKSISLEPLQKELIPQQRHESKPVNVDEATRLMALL
Target,log2 fold change (saracatinib),log2 fold change (sotrastaurin),log2 fold change (alvocidib),log2 fold change (Tubastatin A),log2 fold change [1],log2 fold change (defactinib),log2 fold change (rucaparib),log2 fold change [2],log2 fold change (encorafenib),log2 fold change [3]
RBM4 (UniProt Q9BWF3),0.024,-0.1,-0.037,0.017,-0.052,-0.055,0.157,-0.036,0.063,0.025
RNF187 (UniProt Q5TA31),-0.069,0.001,-0.092,0.196,-0.084,-0.047,-0.139,0.05,-0.042,-0.05
SLC18B1 (UniProt Q6NT16),0.021,0.023,0.02,0.04,0.061,0.094,-0.012,-0.071,0.012,0.056
RPS21 (UniProt P63220),-0.017,0.005,0.104,0.246,0.039,0.052,-0.039,-0.001,0.021,0.027
RBM8A (UniProt Q9Y5S9),0.011,-0.002,0.188,0.045,-0.032,0.075,-0.043,-0.006,0.025,0.012
RSPRY1 (UniProt Q96DX4),-0.073,-0.01,0.001,0.009,-0.037,0.013,0.118,0.126,0.04,0.009
RCOR3 isoform 3 (UniProt Q9P2K3),-0.142,-0.011,-0.15,0.142,-0.019,-0.073,0.075,-0.044,0.026,-0.062
SLC12A5 (UniProt Q9H2X9),-0.152,0.053,-0.067,-0.072,-0.007,0.08,-0.138,0.148,0.044,0.075
RDH10 (UniProt Q8IZV5),0.005,0.016,-0.043,0.04,0.068,-0.002,-0.034,0.072,-0.011,-0.063
SACM1L (UniProt Q9NTJ5),0.004,0.003,-0.098,-0.026,0.042,-0.08,-0.062,0.007,0.034,-0.046
SCO2 (UniProt O43819),0.034,0.087,0.006,0.016,-0.042,0.017,0.087,-0.004,0.003,-0.124
RRAS2 isoform 4 (UniProt P62070),0.069,0.075,0.024,0.014,-0.001,-0.016,0,0.05,-0.011,0.004
RPS15 (UniProt P62841),-0.02,0.07,0.325,0.087,0.04,0.233,0.226,0.061,0.028,0.06
RDH13 (UniProt Q8NBN7),-0.084,0.027,-0.097,-0.063,-0.062,-0.043,0.029,0.016,0.014,-0.016
SLC12A9 (UniProt Q9BXP2),0.102,0.016,-0.094,-0.09,-0.016,-0.043,-0.073,-0.068,-0.017,-0.01
RBM27 (UniProt Q9P2N5),0.04,-0.039,-0.141,0.013,-0.297 (active),-0.303 (active),-0.015,0.033,-0.011,-0.042
RAF1 isoform 2 (UniProt P04049),-0.029,-0.167,-0.105,-0.036,0.078,-0.075,0.125,0.176,0.737 (active),-0.069
RAP2C (UniProt Q9Y3L5),0.04,0.026,-0.009,-0.014,-0.058,-0.044,-0.003,-0.054,-0.041,0.01
RBIS (UniProt Q8N0T1),0.054,-0.002,0.059,0.037,-0.026,0.058,-0.048,-0.037,0.022,0.03
RPP25L (UniProt Q8N5L8),-0.079,-0.087,0.061,0.026,0.062,0.002,-0.032,-0.158,0.014,0.058
ROR2 (UniProt Q01974),0.034,-0.071,-0.06,-0.025,-0.023,-0.107,-0.012,0.084,0.03,-0.121
RPS9 (UniProt P46781),-0.044,-0.015,0.237,0.119,0.083,0.226,0.108,0.095,0.118,-0.027
RRAGC (UniProt Q9HB90),0.023,0.006,-0.013,-0.025,-0.014,-0.005,-0.058,-0.063,0.036,-0.005
SHROOM2 (UniProt Q13796),-0.118,0.128,0.071,0.283,-0.29,0.059,-0.049,0.08,-0.136,0.1
SESN2 (UniProt P58004),-0.009,-0.222,-0.147,0.131,0.039,-0.229,0.044,0.09,0.041,-0.121
RARS2 (UniProt Q5T160),0.005,-0.101,-0.086,-0.056,-0.035,-0.064,0.003,-0.042,0.026,-0.003
SETD3 (UniProt Q86TU7),0.008,0.012,-0.071,-0.056,0.014,-0.004,0.022,0.032,-0.009,0
